PKA-R1A activ – activators of PKA-R1A complex; hit rate 0.083% among 340,000; PKA-R1A dissociation, Cy5-IP20 fluorescence polarization; scaled: DMSO 0%, 113 µM cGMP 100%; P00514+P68181; activation, % at 11.4 µM; AID 504707;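 active = percent activation above the mean of all tested compounds plus 3 SD, cut at about 19% in these data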;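 also: higher means more PKAc released from R1A so a rise in polarization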
MsrA inh – inhibits bovine methionine sulfoxide reductase A. purified bovine MsrA, absorbance read-out. inhibition, % at 15.5 µM. hit rate 0.75% among 360,000; in the data active = inhibition above about 4.5%
Mot1-301 SUMO – SUMOylation pathway inhibition by Mot1-301 growth rescue | growth rescue, % at 18.8 µM | AID 2716 | hit rate 1% among 320,000 | S. cerevisiae Mot1-301 growth rescue, ATP luminescence, 38.5C; percent above DMSO median, 100 means doubled;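 active = every valid replicate shows activation above 250% relative to neutral control wells; inactive = the rest, any valid replicate at or below 250%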
PKA-R2B activ – PKA-R2B complex activation. P22694+P31323. PKA-R2B holoenzyme dissociation, Cy5-IP20 fluorescence polarization; R2B truncated from residue 108, S112A mutant; 0% DMSO only, 100% 113 µM cGMP. activation, % at 11.4 µM. hit rate 0.079% among 340,000. AID 504700;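 active = activation above a cutoff set at the mean over all compounds plus 3 SD, cut at about 18% in these data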;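 also: higher means more holoenzyme dissociation and a rise in polarization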
Target sequence (P31323 whole entry, looked up, other chains not shown, the tested form may be a part): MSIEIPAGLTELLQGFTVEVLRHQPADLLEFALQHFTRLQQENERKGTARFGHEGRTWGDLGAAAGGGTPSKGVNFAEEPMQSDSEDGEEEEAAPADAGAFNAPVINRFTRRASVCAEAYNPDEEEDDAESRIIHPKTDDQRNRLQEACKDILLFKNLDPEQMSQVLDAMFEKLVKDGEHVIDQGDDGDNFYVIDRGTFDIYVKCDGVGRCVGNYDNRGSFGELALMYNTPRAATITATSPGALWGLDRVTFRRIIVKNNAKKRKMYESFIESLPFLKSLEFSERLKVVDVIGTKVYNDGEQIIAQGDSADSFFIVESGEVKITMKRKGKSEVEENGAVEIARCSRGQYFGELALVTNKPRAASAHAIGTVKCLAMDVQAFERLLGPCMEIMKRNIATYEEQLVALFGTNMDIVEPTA
bovine MsrA act – activates bovine MsrA enzyme | purified bovine MsrA, absorbance read-out | activation, % at 10.6 µM | hit rate 0.3% among 360,000 | AID 602163; in the data active = activation above about 7.5%
Large screens that a line does not name were inactive. Only some compounds are listed: those with a hit (about 2% of all), similar ones and a draw of the others.

COc1cc(OC)cc(N2C(=O)CC(N3CCC(C(=O)N4CCCCC4)CC3)C2=O)c1 (stereo unspecified)	Mot1-301 SUMO 298.3
Cn1c(SCC(=O)NCC2CCCO2)ncc(C(=O)Nc2ccccc2)c1=O (stereo unspecified)	Mot1-301 SUMO 418
O=C1CS/C(=N/N=C/c2ccncc2)N1	none (no result: PKA-R1A activ, PKA-R2B activ)
CS(=O)(=O)c1ccc(OCCCN2CCC(C(O)(c3ccccc3)c3ccccc3)CC2)cc1	none (no result: PKA-R1A activ, Mot1-301 SUMO, PKA-R2B activ, bovine MsrA act)
O=C(N/N=C/c1ccc2c(c1)OCCO2)c1ccncc1	MsrA inh 4.5
COc1ccc([C@@H]2[C@@H]3C(=O)N(C(C)(C)C)C(=O)[C@@H]3[C@]3(C)C(=O)N(c4cccc(C)c4)C(=O)N23)cc1	Mot1-301 SUMO 280
Cc1ccccc1NS(=O)(=O)c1ccc2c3c(cccc13)C(=O)N2C	Mot1-301 SUMO 351
CCC(C)CCN1C(N(C)C)=NC[C@@H]1C (stereo partly specified)	Mot1-301 SUMO 317.7
O=C(N[C@H](C(=O)N1CCC[C@H]1C(=O)NCc1ccccc1)C1CCCCC1)c1ccccc1	none (no result: PKA-R1A activ, Mot1-301 SUMO, PKA-R2B activ, bovine MsrA act)
Cc1cc(N2CCN(C(=O)OC(C)(C)C)C[C@@H]2C)ccc1N1C[C@@H](C)O[C@@H](C)C1	none (no result: PKA-R1A activ, Mot1-301 SUMO, PKA-R2B activ, bovine MsrA act)
O=C(Cc1ccc(NC(=O)C2CCCN(C(=O)c3ccccc3)C2)cc1)Nc1cccc(C(=O)N2CCCCC2)c1 (stereo unspecified)	none (no result: PKA-R1A activ, Mot1-301 SUMO, PKA-R2B activ, bovine MsrA act)
CC(=O)Nc1ccc(C23CC4CC(CC(C4)C2)C3)cc1	none
COC(=O)[C@]12C[C@H](CC(=O)N3CCC(c4ccccc4)CC3)C(=O)N(Cc3ccccc3)C1=C[C@H](C1CCCC1)O[C@@H]2C	none (no result: PKA-R1A activ, Mot1-301 SUMO, PKA-R2B activ, bovine MsrA act)
O=c1c2ccccc2oc2cc(NCCCN3CCOCC3)ccc12	MsrA inh 4.6
COc1ccc(CNC(=O)CN(C)S(=O)(=O)c2ccc(Cl)cc2)cc1	Mot1-301 SUMO 339.1
CCCCOc1ccc(CC2CCC(=O)NC2=O)cc1 (stereo unspecified)	Mot1-301 SUMO active
COc1ccc(CCNC(=O)CCSCc2ccccc2F)cc1OC	Mot1-301 SUMO 263
CCOC(=O)CN1C(=O)[C@]2(OCCC=C[C@H]2C)c2c(Br)cccc21	none (no result: PKA-R1A activ, Mot1-301 SUMO, PKA-R2B activ, bovine MsrA act)
Cc1ccc(NC(=S)N2CCN(C(=O)c3ccccc3)CC2)c(C)c1	Mot1-301 SUMO 440
CCCCCCOc1ccc(/C=N/NC(=O)C2CC2)cc1	none
O=c1[nH]c(/C=C\c2ccc(O)c(Cl)c2)nc(O)c1[N+](=O)[O-]	MsrA inh 4.6
CCOC(=O)CN1C(=O)N(c2ccc(OC)cc2)[C@H]2CC3c4ccccc4C[C@]3(C)[C@@H](C(=O)N(C)C3CCCCC3)C[C@H]21 (stereo partly specified)	none (no result: PKA-R1A activ, Mot1-301 SUMO, PKA-R2B activ, bovine MsrA act)
O=C(O)c1cccc(-n2sc3ccccc3c2=O)c1	bovine MsrA act 17.4
O=C(Cc1ccccc1)N/N=C/c1cc(Br)cc(Cl)c1O	Mot1-301 SUMO 357.8
COC(=O)c1cccc(Nc2cc(C)n(-c3cccc(C(=O)OC)c3)c(=O)c2)c1	none (no result: PKA-R1A activ, Mot1-301 SUMO, PKA-R2B activ, bovine MsrA act)
COC(=O)C1=C(C)N(Cc2ccccc2C(F)(F)F)C(=NCC2CC2)NC1c1ccc(F)cc1 (stereo unspecified)	none (no result: PKA-R1A activ, Mot1-301 SUMO, PKA-R2B activ, bovine MsrA act)
COc1cc(/C=N/n2cc(-c3ccccc3)[nH]c2=S)cc(OC)c1O	Mot1-301 SUMO 540
Cn1c(=O)c2c(ncn2CC(=O)N(Cc2ccccc2)c2ccccn2)n(C)c1=O	Mot1-301 SUMO 299
Cc1ccccc1-n1c(SCc2cc(=O)n3ccccc3n2)nc2[nH]ncc2c1=O	none (no result: Mot1-301 SUMO)
Cc1ccccc1NC(=O)c1c(C)cc(=O)oc1C	none
CC(NC(=O)c1cc(-c2ccccn2)nc2ccc(Cl)cc12)C1CCCO1 (stereo unspecified)	none
COc1ccc(N=C2SC(CC(=O)Nc3ccccc3)C(=O)N2CCc2ccccn2)cc1 (stereo unspecified)	Mot1-301 SUMO 356
COc1ccc(C(=O)CSc2nnc(CNC(=O)c3ccc(OC)c(OC)c3)n2C)cc1	none (no result: Mot1-301 SUMO)
Cc1ccc(/C(O)=C2\C(=O)C(=O)N(CCN(C)C)C2c2ccccc2F)cc1 (stereo unspecified)	none
Oc1ccc(C23CC4CC(CC(C4)C2)C3)cc1O	Mot1-301 SUMO 647.9
CC(C)C[C@H]1CNC(=O)C(=O)N1C[C@@H]1CCCN1C[C@H](CC(C)C)N1C[C@H](Cc2ccccc2)N(CCc2ccccc2)C(=O)C1=O	none (no result: PKA-R1A activ, Mot1-301 SUMO, PKA-R2B activ)
NC(=O)c1ncn([C@@H]2O[C@H](C(=O)N[C@H](Cc3c[nH]c4ccccc34)C(=O)N3CCN(C(=O)N4CCOCC4)CC3)[C@@H](O)[C@H]2O)n1	none (no result: PKA-R1A activ, Mot1-301 SUMO, PKA-R2B activ, bovine MsrA act)
O[C@@H](Cc1ccccc1)[C@@H](/C=C/c1ccccc1)N(Cc1ccccc1)Cc1ccccc1	none (no result: PKA-R1A activ, Mot1-301 SUMO, PKA-R2B activ, bovine MsrA act)
O=S(=O)(c1ccccc1)N1CCCc2nc(-c3ccc(F)cc3)ccc21	none (no result: PKA-R1A activ, Mot1-301 SUMO, PKA-R2B activ, bovine MsrA act)
CC(=O)c1ccccc1NC(=O)COC(=O)CSCC(=O)Nc1cc(C)on1	none
COc1ccc(/C=C/C(=O)Nc2ccc3nc4n(c(=O)c3c2)CCCC4)cc1	none
COc1ccc(C=Nc2ccc3[nH]ncc3c2)c(O)c1	none
CC1CCCC(C)N1/N=C/c1cc(Br)c(O)c(Br)c1 (stereo unspecified)	MsrA inh 4.6 (no result: PKA-R1A activ, PKA-R2B activ, bovine MsrA act)
CCn1nc(C)cc1C(=O)N1CCc2c([nH]c3ccccc23)C1c1cc(F)ccc1F (stereo unspecified)	Mot1-301 SUMO 479.2 (no result: PKA-R1A activ, PKA-R2B activ)
O=C(Nc1ccc(Br)cc1)C(c1ccccc1)c1ccccc1	Mot1-301 SUMO 801.3
C[C@H](O)[C@@H]1CN2CCc3c([nH]c4c(-c5ccccc5)cccc34)[C@@H]2C[C@@H]1N(C)C(=S)NCCc1ccccc1	none (no result: PKA-R1A activ, Mot1-301 SUMO, PKA-R2B activ, bovine MsrA act)
C=CCc1cc(/C=C/c2nc(O)c([N+](=O)[O-])c(=O)[nH]2)cc(OC)c1O	Mot1-301 SUMO 523
CN(N=Cc1ccc2c(c1)OCO2)C(=O)c1ccccc1N	none (no result: PKA-R1A activ, Mot1-301 SUMO, PKA-R2B activ, bovine MsrA act)
N#CCCn1nc(Cc2cccc3ccccc23)c(C#N)c1N	Mot1-301 SUMO 331.2
COc1ccc(-n2c(SCC(=O)Nc3cccc4ccccc34)nc(O)cc2=O)cc1	Mot1-301 SUMO 319.8
O=[N+]([O-])c1cc(C(F)(F)F)ccc1NCCCN1CCOCC1	none
CCc1ccc(/C=C2/SC(=S)N(CC(=O)Nc3nc4ccccc4s3)C2=O)cc1	bovine MsrA act 13
CCCCCCCCN1C(=O)[C@@H](CC(=O)NCc2cccs2)C[C@@]2(C(=O)OC)C1=C[C@H](C1CCCC1)O[C@@H]2C	none (no result: PKA-R1A activ, Mot1-301 SUMO, PKA-R2B activ, bovine MsrA act)
CC(C)OP(=O)(OC(C)C)C(Nc1ccccc1)c1cccc2c1OCO2 (stereo unspecified)	Mot1-301 SUMO 278.7
COc1cccc(C(=O)Nc2nc(-c3ccc(S(=O)(=O)N4CCOCC4)cc3)cs2)c1	Mot1-301 SUMO 255
CCCCC(=O)N(Cc1nc2sc(C)c(C)c2c(=O)[nH]1)C1CCCC1	Mot1-301 SUMO active
COC(=O)c1cc2c(c3c4cc(C)ccc4n(C(=O)c4ccccc4)c13)C(=O)N(Cc1ccccc1)C2	none (no result: PKA-R1A activ, Mot1-301 SUMO, PKA-R2B activ, bovine MsrA act)
C[n+]1cccc(NC(=O)c2ccccc2)c1	none (no result: PKA-R1A activ, Mot1-301 SUMO, PKA-R2B activ)
CC(=O)C1=C(C)N(Cc2ccc(F)cc2)C(=S)NC1c1cccc(Br)c1 (stereo unspecified)	none (no result: PKA-R1A activ, Mot1-301 SUMO, PKA-R2B activ, bovine MsrA act)
O=C(O)c1ccccc1NS(=O)(=O)c1ccc(NN=Cc2ccc(F)cc2)c([N+](=O)[O-])c1	none (no result: MsrA inh)
CSc1ccc(-c2nc(CN(C)C3CCOC3)c(C)o2)cc1 (stereo unspecified)	none

Screens as filed in PubChem BioAssay.
